Read-out in test [1]: Interleukin-6 (IL6), IL6 (gene 3569)
Nature of the test: BSK_CASM3C_IL6: BioMAP Diversity Plus: CASM3C Assay for Interleukin-6 (IL6) Biomarker Activity for (AID 2283040). To be noted: primary human coronary artery smooth muscle cells; actives raise or lower the signal.

Read-out in test [2]: Tissue plasminogen activator (tPA), PLAT (gene 5327)
Briefly: BSK_BE3C_tPA: BioMAP Diversity Plus: BE3C Assay for Tissue plasminogen activator (tPA) Biomarker Activity (AID 2283041).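 Further: tPA level quantified by ELISA one day after compound addition.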 To be noted: primary human bronchial epithelial cells; actives raise or lower the signal. Put shortly:
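Using human lung primary bronchial epithelial cells, tPA was measured by ELISA 24 h after dosing; data fitted relative to DMSO.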

Read-out in test [3]: Interleukin-8 (IL8), CXCL8 (gene 3576)
Briefly: BSK_CASM3C_IL8: BioMAP Diversity Plus: CASM3C Assay for Interleukin-8 (IL8) Biomarker Activity (AID 2283042).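 Further: IL-8 protein level quantified by ELISA.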 To be noted: primary human coronary artery smooth muscle cells; actives raise or lower the signal.

Read-out in test [4]: Human Leukocyte Antigen - DR isotype (HLADR), HLA-DRA (gene 3122)
Briefly: BSK_CASM3C_HLADR: BioMAP Diversity Plus: CASM3C Assay for Human Leukocyte Antigen - DR isotype (HLADR) Biomarker Activity (AID 2283043).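 Further: cell-surface HLA-DR protein level quantified by ELISA.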 To be noted: primary human coronary artery smooth muscle cells; actives raise or lower the signal.

Read-out in test [5]: Macrophage colony-stimulating factor (MCSF), CSF1 (gene 1435)
Nature of the test: BSK_CASM3C_MCSF: BioMAP Diversity Plus: CASM3C Assay for Macrophage colony-stimulating factor (MCSF) Biomarker Activity (AID 2283044).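 Further: M-CSF protein amount quantified by ELISA after 24 h exposure.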 To be noted: primary human coronary artery smooth muscle cells; actives raise or lower the signal.

Read-out in test [6]: Low-density lipoprotein receptor (LDLR), LDLR (gene 3949)
Nature of the test: BSK_CASM3C_LDLR: BioMAP Diversity Plus: CASM3C Assay for Low-density lipoprotein receptor (LDLR) Biomarker Activity (AID 2283045).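 Further: LDLR protein level on the cell surface quantified by ELISA.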 To be noted: primary human coronary artery smooth muscle cells; actives raise or lower the signal.

Read-out in test [7]: Monocyte Chemoattractant Protein-1 (MCP1), CCL2 (gene 6347)
Nature of the test: BSK_CASM3C_MCP1: BioMAP Diversity Plus: CASM3C Assay for Monocyte Chemoattractant Protein-1 (MCP1) Biomarker Activity (AID 2283046).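 Further: MCP-1 level quantified by ELISA 24 h after dosing.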 To be noted: primary human coronary artery smooth muscle cells; actives raise or lower the signal.

Test [8] in a line: BSK_CASM3C_Proliferation: Cell Proliferation Assessment in the BioMAP Diversity Plus: CASM3C Assay (AID 2283047).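 Further: sulforhodamine B total protein stain as relative cell number at 560 nm; sub-confluent cells exposed 48 h before staining; fitted both ways against DMSO so gain or loss of cell number.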 To be noted: primary human coronary artery smooth muscle cells.
Read-out in test [9]: Monokine induced gamma interferon (MIG), CXCL9 (gene 4283)
Nature of the test: BSK_CASM3C_MIG: BioMAP Diversity Plus: CASM3C Assay for Monokine induced gamma interferon (MIG) Biomarker Activity (AID 2283048).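 Further: MIG protein level measured by ELISA.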 To be noted: primary human coronary artery smooth muscle cells; actives raise or lower the signal.

Read-out in test [10]: serum amyloid A (SAA), SAA1 (gene 6288)
Briefly: BSK_CASM3C_SAA: BioMAP Diversity Plus: CASM3C Assay for serum amyloid A (SAA) Biomarker Activity (AID 2283049).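 Further: SAA protein level quantified by ELISA.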 To be noted: primary human coronary artery smooth muscle cells; actives raise or lower the signal.

Test [11] is described as follows: BSK_CASM3C_SRB: Viability Assessment in the BioMAP Diversity Plus: CASM3C Assay (AID 2283050).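 Further: total protein by SRB staining as cytotoxicity measure in parallel cultures; cells exposed to compound for 24 h.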 To be noted: primary human coronary artery smooth muscle cells.
Read-out in test [12]: Thrombomodulin, THBD (gene 7056)
Briefly: BSK_CASM3C_Thrombomodulin: BioMAP Diversity Plus: CASM3C Assay for Thrombomodulin Biomarker Activity (AID 2283051).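 Further: thrombomodulin protein level measured by ELISA 24 h after dosing.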 To be noted: primary human coronary artery smooth muscle cells; actives raise or lower the signal.

Read-out in test [13]: Tissue Factor, F3 (gene 2152)
Nature of the test: BSK_CASM3C_TissueFactor: BioMAP Diversity Plus: CASM3C Assay for Tissue Factor Biomarker Activity (AID 2283052).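 Further: cell surface tissue factor protein level read by ELISA.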 To be noted: primary human coronary artery smooth muscle cells; actives raise or lower the signal.

Read-out in test [14]: Interferon-gamma inducible Protein 10 (IP10), CXCL10 (gene 3627)
Briefly: BSK_hDFCGF_IP10: BioMAP Diversity Plus: hDFCGF Assay for Interferon-gamma inducible Protein 10 (IP10) Biomarker Activity (AID 2283053). To be noted: primary human foreskin fibroblasts; actives raise or lower the signal. Put shortly: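 Chemical-treated human skin fibroblasts (primary) were sampled at 24 h for IP-10 by ELISA. Both increases and decreases relative to DMSO were scored.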

Read-out in test [15]: Urokinase-type plasminogen activator receptor (uPAR), PLAUR (gene 5329)
Nature of the test: BSK_CASM3C_uPAR: BioMAP Diversity Plus: CASM3C Assay for Urokinase-type plasminogen activator receptor (uPAR) Biomarker Activity (AID 2283054).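 Further: cell-surface uPAR protein level quantified by ELISA.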 To be noted: primary human coronary artery smooth muscle cells; actives raise or lower the signal.

Read-out in test [16]: Vascular cell adhesion molecule 1 (VCAM1), VCAM1 (gene 7412)
Nature of the test: BSK_CASM3C_VCAM1: BioMAP Diversity Plus: CASM3C Assay for Vascular cell adhesion molecule 1 (VCAM1) Biomarker Activity (AID 2283055).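 Further: VCAM-1 protein level quantified by ELISA on the cells.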 To be noted: primary human coronary artery smooth muscle cells; actives raise or lower the signal.

Read-out in test [17]: Collagen III, COL3A1 (gene 1281)
Briefly: BSK_hDFCGF_CollagenIII: BioMAP Diversity Plus: hDFCGF Assay for Collagen III Biomarker Activity (AID 2283056). To be noted: primary human foreskin fibroblasts; actives raise or lower the signal. Summed up: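 Cells: human foreskin fibroblasts, primary. Dosing followed by 24 h incubation, then ELISA for collagen III. Both increases and decreases scored relative to DMSO.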

Read-out in test [18]: Epidermal growth factor receptor (EGFR), EGFR (gene 1956)
Briefly: BSK_hDFCGF_EGFR: BioMAP Diversity Plus: hDFCGF Assay for Epidermal growth factor receptor (EGFR) Biomarker Activity (AID 2283057). To be noted: primary human foreskin fibroblasts; actives raise or lower the signal. Put shortly:
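Cell-based multiplexed assay in primary human foreskin fibroblasts. EGFR is read by ELISA 24 h after treatment and compared with DMSO controls.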

Read-out in test [19]: Interleukin-8 (IL8), CXCL8 (gene 3576)
Nature of the test: BSK_hDFCGF_IL8: BioMAP Diversity Plus: hDFCGF Assay for Interleukin-8 (IL8) Biomarker Activity (AID 2283058). To be noted: primary human foreskin fibroblasts; actives raise or lower the signal. Summed up: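 IL-8 levels from compound-treated primary human fibroblasts were read by ELISA at 24 h, with DMSO serving as baseline for bidirectional fitting.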

A short description of test [20]: BSK_hDFCGF_Proliferation: Cell Proliferation Assessment in the BioMAP Diversity Plus: hDFCGF Assay (AID 2283059).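 Further: curves fitted for both rise and fall of signal versus DMSO baseline.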 To be noted: primary human foreskin fibroblasts. Put shortly: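 Total protein read at 560 nm after 0.1% SRB staining of TCA-fixed human skin fibroblasts, […]. Activity is fitted in both directions relative to DMSO as baseline.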

Each structure is given as a SMILES string. “And” between values parts separate entries of the source, which are not always exact repeats. Identical values can stand only once. Some compounds were tested as several samples or in several runs, with calls that do not always agree. The source made the active and inactive calls. How the source made its calls: active means hit-call score of the fitted dose curve at least 0.9, where 1 is the maximum; inactive means score below 0.9.

For orientation: AC50 means the midpoint of the concentration-response curve, whichever way the signal moves.

With `FC(F)(F)C(F)(F)C(F)(F)C(F)(F)C(F)(F)CCI`, the outcome in test [1], in test [2], in test [3], in [4], in test [5] and in test [6] was inactive. Besides, the result in [7], in test [9], in [10], in [11], in test [12] and in test [13] was inactive. The result in test [14], in test [15], in test [16], in test [17], in test [18] and in test [19] was inactive. Further, the half-maximal activity concentration (AC50) in test [8] was 7.99 µM (active) and 30 µM (active); in test [14], 22.2 µM (active); in test [20], 32.1 µM (active) and 31.2 µM (active).

For `C=CC(=O)OCC(F)(F)C(F)(F)C(F)(F)C(F)(F)C(F)(F)C(F)(F)C(F)(F)F`, the result in [1], in [2], in [3], in [4], in test [5] and in [6] was inactive. Moreover, the outcome in test [7], in test [8], in test [9], in [10], in [11] and in test [12] was inactive. Further, the outcome in test [13], in test [14], in test [15], in [16], in test [17] and in test [18] was inactive. The outcome in test [19] was inactive. In addition, the AC50 in test [20] was 17.5 µM (active) and 46.3 µM (active).

As for `O=C(O)C(F)(F)C(F)(F)C(F)(F)C(F)(F)C(F)(F)C(F)(F)C(F)(F)C(F)(F)C(F)(F)C(F)(F)C(F)(F)C(F)(F)F`, the outcome in test [1], in test [2], in [3], in test [4], in test [5] and in [6] was inactive. The outcome in test [7], in [8], in test [9], in test [11], in [12] and in test [13] was inactive. Besides, the result in test [15], in test [18], in [19] and in test [20] was inactive. The AC50 in test [4] was 16.1 µM (active); in [10], 2.34 µM (active) and 3.54 µM (active); in test [12], 13.3 µM (active); in test [14], 1.86 µM (active) and 1.07 µM (active); in test [16], 7.09 µM (active) and 4.44 µM (active); in test [17] it was 2.45 µM (active) and 896 nM (active). In addition, the AC50 in [20] was 2.47 µM (active).

For `C#C[C@]1(O)CC[C@H]2[C@@H]3CCc4cc(OC)ccc4[C@H]3CC[C@@]21C`, the outcome in [1], in test [2], in test [3], in test [4], in [5] and in [6] was inactive. The result in [7], in test [9], in test [10], in test [11], in test [12] and in [14] was inactive. Moreover, the result in test [15], in [16] and in [19] was inactive. The AC50 is 253 nM (active) in test [8]; 0.016 µM (active) in [13]; 3.48 nM (active) in [17]; 0.016 µM (active) in test [18]; 4.67 µM (active) in test [20].

With `N=C(N)C(F)(F)C(F)(F)C(F)(F)C(F)(F)C(F)(F)C(F)(F)C(F)(F)F`, the result in test [1], in test [2], in test [3], in [4], in test [5] and in [6] was inactive. The result in [7], in test [8], in test [9], in test [10], in test [11] and in test [12] was inactive. Moreover, the outcome in [13], in test [15], in test [16], in test [18] and in test [19] was inactive. In addition, the AC50 is 30 µM (active) in test [4]; 27.1 µM (active) in test [6]; 46100 nM (active) in test [8]; 42.9 µM (active) and 50.1 µM (active) in test [14]; 10.9 µM (active) and 10.7 µM (active) in [17]; 53.9 µM (active) in test [18]. Also, the AC50 in [20] is 39.7 µM (active) and 54.7 µM (active).

As for `O=S(=O)(OCC(F)F)C(F)(F)F`, the outcome in test [1], in test [2], in test [3], in test [4], in test [5] and in test [6] was inactive. Moreover, the outcome in test [7], in test [8], in test [9], in test [10], in test [11] and in test [12] was inactive. Also, the outcome in test [13], in test [14], in [15], in [16], in [17] and in test [18] was inactive. The outcome in [19] and in test [20] was inactive.

The values are drawn from PubChem BioAssay (EPA / NIEHS).
